A number with no mark means an inactive call.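 Rule for the calls: active = AUC reduced over 20% with Padj below 0.05 in at least 2 of 3 replicates; inactive = otherwise.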
What was measured:
Assay in all cases: growth AUC relative to DMSO control (median of replicates) (fraction); higher = more growth (less inhibition), active = hit call of the paper
Settings in all cases: 20 µM; 24 h
Akkermansia muciniphila = system: Akkermansia muciniphila
Outline: (§1)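 Area under the growth curve was normalised to the plate median of solvent-only wells, or to row and column medians on the industrial chemical plate. Growth curves came from anaerobic gut bacterial monocultures in mGAM at 37 °C, seeded at OD600 0.05 with 20 µM compound (1% DMSO), and read at OD600 hourly for 24 h with the minimum OD set to 0. The value is the median of three biological replicates grown on separate days.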

Bacteroides caccae = system: Bacteroides caccae
Outline: as §1

Bacteroides clarus = system: Bacteroides clarus
Outline: as §1

Bacteroides dorei = system: Bacteroides dorei
Outline: as §1

Bacteroides stercoris = system: Bacteroides stercoris
Outline: as §1

[1] = system: Bacteroides thetaiotaomicron
Outline: as §1

Bacteroides uniformis = system: Bacteroides uniformis
Outline: as §1

[2] = system: Bifidobacterium longum subsp. longum
Outline: as §1

Clostridium difficile = system: Clostridium difficile
Outline: as §1

Collinsella aerofaciens = system: Collinsella aerofaciens
Outline: as §1

Coprococcus comes = system: Coprococcus comes
Outline: as §1

Escherichia coli ED1a = system: Escherichia coli ED1a
Outline: as §1

Escherichia coli IAI1 = system: Escherichia coli IAI1
Outline: as §1

Eubacterium rectale = system: Eubacterium rectale
Outline: as §1

[3] = system: Fusobacterium nucleatum subsp. animalis
Outline: as §1

Lactobacillus gasseri = system: Lactobacillus gasseri
Outline: as §1

Lactobacillus paracasei = system: Lactobacillus paracasei
Outline: as §1

Odoribacter splanchnicus = system: Odoribacter splanchnicus
Outline: as §1

[4] = system: Parabacteroides distasonis
Outline: as §1

Parabacteroides merdae = system: Parabacteroides merdae
Outline: as §1

Structure (SMILES)	growth AUC (Akkermansia muciniphila)	growth AUC (Bacteroides caccae)	growth AUC (Bacteroides clarus)	growth AUC (Bacteroides dorei)	growth AUC (Bacteroides stercoris)	growth AUC [1]	growth AUC (Bacteroides uniformis)	growth AUC [2]	growth AUC (Clostridium difficile)	growth AUC (Collinsella aerofaciens)	growth AUC (Coprococcus comes)	growth AUC (Escherichia coli ED1a)	growth AUC (Escherichia coli IAI1)	growth AUC (Eubacterium rectale)	growth AUC [3]	growth AUC (Lactobacillus gasseri)	growth AUC (Lactobacillus paracasei)	growth AUC (Odoribacter splanchnicus)	growth AUC [4]	growth AUC (Parabacteroides merdae)
C[C@@H](Oc1ccc(Oc2nc3ccc(Cl)cc3o2)cc1)C(=O)O	1.03	1	1.01	0.924	1.09	1.01	0.929	1.16	0.905	0.961	1.04	1.01	1.02	1.07	1.01	0.968	0.983	1.09	1.03	1.03
CCN(CC)C(=O)C(C)Oc1cccc2ccccc12 (stereo not given)	0.935	0.996	0.976	0.981	1.05	0.984	0.958	0.989	0.965	0.999	1.01	0.979	1.01	0.983	1.02	1.03	0.977	0.96	0.997	1.02
CNC(=O)c1cc(C#N)cc(C)c1NC(=O)c1cc(Br)nn1-c1ncccc1Cl	0.947	1.04	0.977	1.01	0.933	0.982	0.995	0.999	1	0.981	0.996	1.01	1.02	0.972	0.88	1.12	1.02	0.99	1.02	0.983
CCS(=O)(=O)CCSP(=O)(OC)OC	0.829	1.02	0.962	1	0.979	1.01	0.986	1.01	0.975	1.01	0.975	1.01	0.992	0.935	0.969	1.04	1.03	0.97	1.08	0.988
C=CC(N)=O	1.01	0.985	1	0.963	0.983	0.99	1.01	0.875	1.01	1.01	1.01	0.972	1	0.997	1.02	1.01	1.01	1.01	0.976	0.993
ClC1=C(Cl)C2(Cl)[C@H]3[C@@H]4O[C@@H]4[C@H](Cl)[C@H]3C1(Cl)C2(Cl)Cl (single isomer, unassigned; isomer b)	1.29	0.98	0.973	0.933	0.752	0.96	0.89	1.19	1.01	0.957	0.931	0.995	0.983	0.979	0.923	0.95	0.501	1.07	1.03	0.969
COC(=O)c1ccccc1S(=O)(=O)NC(=O)N(C)c1nc(C)nc(OC)n1	0.981	0.984	0.979	0.984	1.05	0.99	1	1.01	0.984	1.03	1.01	0.982	0.978	0.968	1	1.06	0.992	1.01	0.98	1
OC(c1ccc(F)cc1)(c1cncnc1)c1ccccc1Cl (stereo not given)	0.95	0.993	0.951	0.966	0.991	0.942	0.954	1.01	0.966	0.988	0.962	0.996	1.01	0.965	1.06	0.969	1.02	0.931	1	0.782 (active)
COC(=O)c1ccccc1S(=O)(=O)NC(=O)Nc1nc(C)nc(OC)n1	1.1	1.02	0.982	1.01	0.849	0.995	1.03	1	1.01	0.957	0.975	0.963	0.958	1.05	0.913	0.934	0.933	1.07	0.977	0.962
CCCCCCCCSC(=O)Oc1cc(Cl)nnc1-c1ccccc1	1.01	0.983	0.983	0.99	0.981	1.02	0.91	0.966	0.981	0.973	0.98	0.976	0.972	0.868	0.914	1.02	1.04	0.905	0.99	0.967
ClC1=C(Cl)C2(Cl)C3COCC3C1(Cl)C2(Cl)Cl (stereo not given)	0.531 (active)	0.91	1.11	0.925	1.05	0.871	0.916	0.918	0.966	1.02	0.912	1	1.03	0.992	1.12	1.01	0.94	0.99	0.987	1.02
c1cc2c3c(cccc3c1)CC2	0.966	1	1	1.01	0.991	0.999	0.994	0.961	0.993	0.995	1	1.01	1.01	1.05	1.07	1.05	1.01	1.01	1.01	0.995
CC(C)=NOCCOC(=O)[C@@H](C)Oc1ccc(Oc2cnc3cc(Cl)ccc3n2)cc1	0.861	0.965	1	0.958	0.876	0.937	0.899	0.924	0.981	0.954	0.94	1.01	1.01	0.957	0.864	1.04	0.974	0.931	0.983	0.955
CCC1(C(=O)NC(C)c2ccc(Cl)cc2)C(C)C1(Cl)Cl (stereo not given)	1.18	0.963	0.985	0.884	0.958	0.909	0.881	0.969	0.969	0.942	0.97	0.964	1	1	0.886	0.871	0.955	0.851	0.641 (active)	0.91
CC(C)Oc1cc(-n2nc(C(C)(C)C)oc2=O)c(Cl)cc1Cl	1.21	0.984	0.942	0.982	0.884	0.987	0.898	0.962	0.932	0.921	1.01	0.96	0.993	1.04	1	0.803	1.01	0.967	0.705 (active)	0.96
CNC(=O)Oc1cc(C)c(S(C)=O)c(C)c1 (stereo not given)	0.977	0.949	0.999	1	1.13	0.978	1.02	1.04	0.968	1.05	0.997	1.01	0.97	0.884	1.09	0.963	0.952	0.996	1	1.05

From the supplement of paper PMC12669032
